Screening data (PubChem)
C diff HTS: C. difficile growth inhibitors, primary screen, HTS; Clostridium difficile clinical isolate growth, OD600, 24 h; active compounds read low; actives 0.25% (n = 86,000); growth activity, negative = inhibition, % at 16 µg/mL (by protocol);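 active means mean growth activity at or below -80% and every replicate also at or below -80%; inconclusive means mean at or below -80% but some replicate above -80%; inactive means mean growth activity above -80%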;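 further: 0% = DMSO wells and -100% = levofloxacin 16 µg/mL wells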
Pf Dd2 growth: P. falciparum Dd2 growth inhibitors, primary screen, SYBR Green fluorescence, single dose replicates; 72 h; active compounds read low; activity change, % at 10 µM; actives 2.3% (n = 94,000); in the data active means activity change below about -80%; inconclusive means no clear call, values can overlap the other calls
Numbers without * were called inactive; ? = inconclusive; · = no result shown; ! = a repeat was not active. Rows were chosen to be rich in hits. Some 2.3% of all compounds tested hit in one or more screens of this group.

SMILES	C diff HTS	Pf Dd2 growth
C[C@@H]1CCCCO[C@@H](CN(C)Cc2ccccc2)[C@H](C)CN([C@H](C)CO)C(=O)c2cc(NC(=O)Nc3ccc4c(c3)OCO4)ccc2O1	9	-79
COc1ccc2c3c([nH]c2c1)[C@H](CO)N(C(=O)Cc1ccccc1)CC31CCN(C)CC1	0	-14
CC(C)CC#Cc1ccc2c(c1)O[C@@H](CN(C)Cc1cccc(F)c1)[C@@H](C)CN([C@H](C)CO)S2(=O)=O	22	-44
C[C@@H]1CN([C@H](C)CO)C(=O)c2cc(C#Cc3ccccc3)cnc2O[C@H]1CN(C)C(=O)c1ccccc1F	40	-60
C[C@H](CO)N1C[C@H](C)[C@@H](CN(C)C(=O)Cc2ccncc2)Oc2cc(C#CC3CCCC3)ccc2S1(=O)=O	2	-85*
C[C@@H]1CCCCO[C@@H](CN(C)S(C)(=O)=O)[C@H](C)CN([C@H](C)CO)C(=O)c2cc(NS(C)(=O)=O)ccc2O1	3	15
C[C@H](CO)N1C[C@H](C)[C@@H](CN(C)C)Oc2ncc(C#CC3CCCCC3)cc2C1=O	-6	-40
CC(C)C(=O)Nc1ccc2c(c1)C(=O)N(C)[C@@H]1CC[C@@H](CC(=O)NCc3cccc(F)c3)O[C@@H]1CO2	0	-52
CCS(=O)(=O)N1CC2(C1)[C@@H](c1ccccc1)[C@@H](CO)N2Cc1ccc(F)cc1	0	-12
CO[C@H]1CN(C)C(=O)c2cc(NC(=O)c3ccc(Oc4ccccc4)cc3)ccc2OC[C@@H](C)NC[C@@H]1C	-6	-90*
C[C@@H]1CCCCO[C@H](CN(C)C(=O)C2CCCCC2)[C@@H](C)CN([C@@H](C)CO)C(=O)c2cc(NC(=O)Nc3ccc(C(F)(F)F)cc3)ccc2O1	7	-88*
CC(=O)N1[C@@H]2c3cccc(=O)n3C[C@H]1[C@H](CO)[C@H]2C(=O)N[C@H](C)c1ccccc1	-6	0
CN1CCN(C(=O)C[C@H]2CC[C@H]3[C@@H](COC[C@@H](O)CN3S(=O)(=O)c3cccc(Cl)c3)O2)CC1	·	8
Cc1cccc(-c2ccc(C3[C@@H]4CN(C(=O)Nc5ccccc5)C[C@H]3N4)cc2)c1 (stereo partly drawn)	55	-15
COc1ccc(CN(C)C[C@@H]2OCCCC[C@H](C)Oc3ccc(NC(=O)Nc4ccc(C(F)(F)F)cc4)cc3C(=O)N([C@@H](C)CO)C[C@H]2C)cc1	-83*	-49
C[C@@H]1CCCCO[C@@H](CN(C)S(=O)(=O)c2ccc(F)cc2)[C@H](C)CN([C@H](C)CO)C(=O)c2cc(NC(=O)NC3CCCCC3)ccc2O1	16	-72
CO[C@@H]1CC[C@H]2CCN(C)C(=O)[C@H](C)N(C)C(=O)c3cc(C#N)ccc3OC[C@H]1O2	0	·
C[C@@H]1CN([C@@H](C)CO)C(=O)c2cc(C#Cc3ccccc3F)cnc2O[C@H]1CN(C)C(=O)Cc1ccncc1	2	-24
COc1ccc(NC(=O)N2CCCCN3[C@H](CO)[C@H](c4ccc(C#Cc5ccccc5)cc4)[C@@H]3C2)cc1	-15	-84*
COc1cccc(NC(=O)N2CC(=O)N3[C@H](CO)[C@@H](c4ccc(C#CCC5CCCC5)cc4)[C@H]3C2)c1	62	-91*
CCCC#Cc1cnc2c(c1)C(=O)N([C@H](C)CO)C[C@H](C)[C@@H](CN(C)S(=O)(=O)c1cccc(OC)c1)O2	-2	-57
COc1ccc2c3c(n(C)c2c1)[C@H](CO)N(C(=O)c1ccccc1)CC31CCN(C(=O)c2ccccc2)CC1	-8	-88*
C[C@H](CO)N1C[C@H](C)[C@H](CN(C)Cc2ccc(-c3ccccc3)cc2)Oc2c(NC(=O)c3ccc(-c4nccs4)cc3)cccc2C1=O	26	-52
O=C(CC(F)(F)F)N1C[C@H]2[C@@H](c3ccccc31)[C@@H](CO)N2C(=O)c1ccncc1	-2	4
COc1ccc(NC(=O)Nc2ccc3c(c2)C(=O)N([C@H](C)CO)C[C@H](C)[C@H](CN(C)Cc2ccc(Cl)c(Cl)c2)OCCCC[C@H](C)O3)cc1	-1	14
SMILES	C diff HTS	Pf Dd2 growth
C[C@H]1CCCCO[C@@H](CN(C)C(=O)C2CCCCC2)[C@@H](C)CN([C@@H](C)CO)C(=O)c2cc(NC(=O)CCC(F)(F)F)ccc2O1	-4	-82*
CO[C@@H]1CN(C)C(=O)c2ccc(NC(=O)Nc3ccc(C(F)(F)F)cc3)cc2OC[C@H](C)NC[C@@H]1C	·	-21
O=C(C[C@@H]1C[C@@H]2c3cc(NS(=O)(=O)c4ccc(F)cc4)ccc3O[C@@H]2[C@H](CO)O1)NCc1ccncc1	-1	16
CN(C)C(=O)c1ccc(-c2ccc(C3[C@@H]4CN(S(=O)(=O)c5ccc(F)cc5)C[C@H]3N4)cc2)cc1 (stereo partly drawn)	-12	-21
C[C@H]1CN([C@@H](C)CO)C(=O)c2cccc(NC(=O)c3ccc(-c4nccs4)cc3)c2O[C@H]1CN(C)Cc1ccc(-c2ccccc2)cc1	32	-54
C[C@@H]1CN([C@@H](C)CO)C(=O)CCCn2cc(nn2)CO[C@@H]1CN(C)C(=O)c1ccc2ccn(C)c2c1	-1	4
CCNC(=O)C[C@@H]1CC[C@H]2[C@@H](COC[C@@H](O)CN2C(=O)Nc2ccc(Cl)c(Cl)c2)O1	·	4
CN1c2ccc(Br)cc2[C@H]2[C@H](CCN2C(=O)Nc2ccc(F)cc2)[C@@H]1CO	-94*	12
Cc1ccccc1-c1ccc2c(c1)O[C@H](CN(C)C(=O)Nc1ccc(F)cc1)[C@@H](C)CN([C@H](C)CO)S2(=O)=O	3	3
C[C@@H]1CN([C@@H](C)CO)C(=O)c2cc(NC(=O)C3CC3)ccc2O[C@H]1CN(C)CC1CCCCC1	·	-89*
CN(C)C(=O)c1cccc(-c2cccc(-c3nc(C(=O)NC4CCCCC4)cc4c3[C@@H](CCO)N([S@](=O)C(C)(C)C)C4)c2)c1	·	-87*
O=S(=O)(c1cccs1)N1CCCCN2[C@@H](CO)[C@H](c3ccc(Br)cc3)[C@@H]2C1	30	-24
CC(=O)N1[C@@H]2c3cccc(=O)n3C[C@@H]2[C@@H](CO)[C@@H]1C(=O)NCc1ccccc1	-3	19
COc1ccc(CN(C)C[C@@H]2OCCCC[C@@H](C)Oc3ccc(NC(=O)Nc4cccc5ccccc45)cc3C(=O)N([C@H](C)CO)C[C@@H]2C)cc1	-12	22
C[C@H]1CCCCO[C@@H](CN(C)Cc2ccc(C(F)(F)F)cc2)[C@@H](C)CN([C@@H](C)CO)C(=O)c2cc(NC(=O)NC3CCCCC3)ccc2O1	4	-25
C[C@@H]1CN([C@H](C)CO)C(=O)c2cc(C#Cc3cccc(F)c3)cnc2O[C@@H]1CN(C)C(=O)c1ccccc1F	-6	-81*
O=C(Nc1ccccc1)N1C[C@@H]2N[C@H](C1)C2c1ccc(-c2cccnc2)cc1 (stereo partly drawn)	-5	-9
COc1ccc2c3c([nH]c2c1)[C@H](CO)N(Cc1ccccc1Cl)CC31CN(C(C)=O)C1	-2	-90*
COc1ccc(S(=O)(=O)N(C)C[C@H]2OCCCC[C@@H](C)Oc3ccc(NC(=O)Nc4ccc(F)cc4)cc3C(=O)N([C@@H](C)CO)C[C@H]2C)cc1	3	-76
